# Data: PubChem BioAssay (NCATS)
# Inconclusive results are not listed. Where a call stands in place of a potency, no number is given. Activity calls are given as the source filed them. Unless noted, the call rests on the fitted dose curve; in most records, active means well fitted curve in the direction sought with a large enough effect; inconclusive means small, poorly fitted or top-dose-only effect, or another doubt; inactive means no such curve, though single readings can be large; an effect the other way counts as inactive or inconclusive.
# Experiments:
# [1] = target: Glutaminase kidney isoform, mitochondrial (Homo sapiens) (UniProt O94925); experiment: qHTS for Inhibitors of Glutaminase (GLS): LOPAC Validation (AID 624146);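 further: glutamate product detected by oxidase and peroxidase coupled Amplex red fluorescence gain; nearly all actives have a fitted effect of over 60% in size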
# Method in brief: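 hKGA; 45 mM KH2PO4 pH 8.2 + 0.02% Tween-20; cpd via pin tool; 1 mM Gln soln; GluOx/HRP/Amplex Red; RT 30 min; fluor. t0 & final.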
# [2] = qHTS of Trypanosoma Brucei Inhibitors: LOPAC Validation (AID 624147)
# Method in brief: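 T. brucei PYK with substrate was exposed to pin-transferred compounds across a concentration series, then started with 130 uM ADP (final). After 45 min at room temperature, Kinase-Glo Plus luminescence was read, normalized and curve-fitted.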
# [3] = target: Glucagon-like peptide 1 receptor (Homo sapiens) (UniProt P43220); experiment: qHTS of GLP-1 Receptor Agonists: LOPAC Validation (AID 624148);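 further: higher luminescence signal means agonism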
# Method in brief: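 HEK293 cells stably co-expressing a cAMP-responsive luciferase reporter and a hypersensitive GLP-1R were plated 12 h at 37 °C and exposed to compounds for 4-6 hr at 37 °C, 5% CO2. Luminescence was read 12 min after adding detection reagent.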
# [4] = qHTS of Nrf2 Activators: LOPAC Validation (AID 624149)
# Method in brief: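 AREc32 cells carrying an ARE-driven firefly luciferase were grown overnight in OPTI-MEM with 5% FBS, then exposed to compounds for 24 hr at 37 deg C. Luciferase signal was read after 30 min with Steady-Glo at RT.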
# [5] = HTS Assay for Allosteric Antagonists of the Human D2 Dopamine Receptor: Hit Validation in HTRF (AID 624455);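 further: stable D1 dopamine receptor cell line scored for blocking the D1 response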
# Method in brief: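 Hits were examined in an HTRF assay using cells stably expressing the D1 dopamine receptor, scoring inhibition of the D1-mediated response. The preceding primary screen tracked calcium flux after an EC80 dopamine addition in force-coupled, inducible Hek293 Trex D2 cells.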
# [6] = Cytotoxicity counterscreen for NFkB agonists and antagonists (AID 624476);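 further: cells exposed to compound for 48 hours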
# [7] = qHTS Assay for Identification of Small Molecule Agonists for NFkB Signaling Pathway. (AID 624478)
# Method in brief: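 NFkB-bla ME-180 cells (beta-lactamase reporter under NFkB response element) were plated overnight, treated with compound plus TNF alpha at 10 pM final (its EC50) for 5 hrs at 37 C, then loaded with LiveBLAzer substrate for 2 hrs.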
# [8] = qHTS Assay for Identification of Small Molecule Antagonists for NFkB Signaling Pathway. (AID 624479; calls by dose curve;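 further: pathway stimulated with TNF alpha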)
# [9] = Cell Proliferation Assay against the TMD8 Cell Line (AID 651645); conditions: TMD8 DLBCL cell line proliferation/viability; at 46.1 µM (top of the series);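 further: cells exposed to compound for 48 h before reading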
# Method in brief: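 500 TMD8 cells/well, RPMI + Glutamax, no phenol red, 5% FBS; cpd added immediately; 48 h, 37C, 5% CO2; CellTiter-Glo, luminescence. Controls: DMSO = 100%, bortezomib 9.2 uM final = 0%.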
# [10] = Cell Proliferation Assay against the HBL1 Cell Line (AID 651646); conditions: HBL1 DLBCL cells; at 46.1 µM (top of the series);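 further: cells exposed to compound for 48 h before reading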
# Method in brief: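 500 log-phase HBL1 cells per well in phenol red-free RPMI with 5% FBS were treated with compounds for 48 h at 37 °C, 5% CO2. Viability was read by CellTiter-Glo luminescence, normalized to DMSO (100%) and 9.2 uM bortezomib final (0%).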
# [11] = Cell Proliferation Assay against the TMD8 Cell Line (Caspase readout at 16 hrs) (AID 651712)
# Method in brief: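 TMD8 cells (500/well) in phenol-red-free RPMI with glutamine, 5% FBS, were exposed to compounds for 16 h at 37 °C. Caspase 3/7 activation was read by Caspase-Glo luminescence; percent activity normalised to DMSO (0%) and 9.2 uM bortezomib final (100%).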
# [12] = Cell Proliferation Assay against the TMD8 Cell Line (Caspase readout at 8 hrs) (AID 651713)
# Method in brief: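 TMD8 cells (500/well) in phenol red-free RPMI with 5% FBS were treated with compounds for 8 h at 37C, 5% CO2. Caspase-Glo 3/7 luminescence was read after 15 min at room temperature and normalised to DMSO (0%) and 9.2 uM bortezomib (100%).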
# [13] = S16 Schwann cell PMP22 intronic element beta-lactamase assay (AID 624044; calls by dose curve; further: nearly all actives have a fitted effect of over 15% in size)
# Method in brief: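 Rat S16 Schwann cells with beta-Lac driven by a PMP22 intronic element, compound-treated 24 h at 37 °C. LiveBLAzer FRET B/G read: 460 nm normalized to potassium clavulanate vs DMSO; 535 nm FRET as viability; concentration-effect curves classified.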
# [14] = qHTS assay to identify small molecules that stimulate interleukin-8 (IL-8) secretion (AID 651758; active means well fitted activation curve with a large enough effect in the signal ratio; the % refers to the signal ratio; further: potency means the concentration at half of the fitted maximal effect)
# Method in brief: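 THP-1, 2000 cells/well; cpd 16 h, 37 C; add cryptate + XL665 anti-IL-8 Abs; RT 1-3 h; TR-FRET read.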
# Sequence of Glutaminase kidney isoform, mitochondrial (Homo sapiens) (O94925 whole entry, looked up, canonical isoform): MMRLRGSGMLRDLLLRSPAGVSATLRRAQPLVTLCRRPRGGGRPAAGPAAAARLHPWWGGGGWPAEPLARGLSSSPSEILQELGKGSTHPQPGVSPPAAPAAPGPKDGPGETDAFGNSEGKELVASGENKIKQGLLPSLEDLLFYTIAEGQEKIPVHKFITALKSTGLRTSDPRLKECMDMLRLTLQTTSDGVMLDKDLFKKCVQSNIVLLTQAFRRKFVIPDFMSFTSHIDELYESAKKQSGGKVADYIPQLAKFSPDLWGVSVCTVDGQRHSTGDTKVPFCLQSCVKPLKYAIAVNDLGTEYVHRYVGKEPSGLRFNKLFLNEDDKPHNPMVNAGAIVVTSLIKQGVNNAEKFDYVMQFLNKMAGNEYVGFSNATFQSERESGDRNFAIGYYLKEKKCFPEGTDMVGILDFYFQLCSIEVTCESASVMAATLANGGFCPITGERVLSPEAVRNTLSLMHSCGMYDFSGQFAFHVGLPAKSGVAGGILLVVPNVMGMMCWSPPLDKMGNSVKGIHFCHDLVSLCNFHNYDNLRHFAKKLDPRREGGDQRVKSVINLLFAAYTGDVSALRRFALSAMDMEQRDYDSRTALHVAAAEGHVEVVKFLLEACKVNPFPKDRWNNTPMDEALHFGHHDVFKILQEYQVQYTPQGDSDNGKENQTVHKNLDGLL
# Sequence of Glucagon-like peptide 1 receptor (Homo sapiens) (P43220 whole entry, looked up): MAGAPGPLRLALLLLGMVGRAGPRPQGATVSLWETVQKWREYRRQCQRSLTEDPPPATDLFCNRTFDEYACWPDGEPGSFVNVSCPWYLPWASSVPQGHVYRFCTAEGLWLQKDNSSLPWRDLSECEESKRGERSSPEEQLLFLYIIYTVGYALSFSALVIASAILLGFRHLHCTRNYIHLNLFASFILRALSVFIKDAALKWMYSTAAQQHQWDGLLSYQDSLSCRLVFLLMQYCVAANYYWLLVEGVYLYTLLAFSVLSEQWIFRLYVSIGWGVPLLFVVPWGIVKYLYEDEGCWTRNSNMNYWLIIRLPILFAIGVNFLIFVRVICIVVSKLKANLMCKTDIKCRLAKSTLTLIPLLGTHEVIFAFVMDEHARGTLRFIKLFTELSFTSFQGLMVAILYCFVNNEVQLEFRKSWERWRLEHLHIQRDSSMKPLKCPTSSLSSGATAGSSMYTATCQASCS
structure (smiles),measurement,setting,value
O=C(O)c1nn(Cc2ccc(Cl)cc2Cl)c2ccccc12,outcome,[1],inactive
same,outcome,[2],inactive
same,outcome,[3],inactive
same,outcome,[4],inactive
same,Potency,[5],inactive
same,outcome,[6],inactive
same,outcome,[7],inactive
same,outcome,[8],inactive
same,viability (% of control),[9],107%
same,"viability, percent of control",[10],112%
same,outcome,[11],inactive
same,outcome,[12],inactive
CCCCCCCCC(=O)NCc1ccc(O)c(OC)c1,Potency,[13],inactive
NC(=O)CN1CCCC1=O,outcome,[2],inactive
COC(=O)C1=CCCN(C)C1,outcome,[2],inactive
O=C(CCl)c1ccc(Cl)cc1Cl,Potency,[14],3.76 µM (active)
